# High-throughput results (PubChem BioAssay)
# RXFP1 antagonist: blocks the human relaxin receptor RXFP1; Q9HBX9; HEK293-RXFP1, relaxin-stimulated cAMP HTRF, 30 min; stronger effect = lower value; activity change, negative = inhibition, % at 57.5 µM; 0.59% of 350,000 active; AID 1259400;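 active = activity change of -60% or lower, but not beyond a set lower limit; inconclusive = change between -60% and -40%, or beyond the set limit; inactive = change above -40%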
# Target sequence (Q9HBX9 whole entry, looked up): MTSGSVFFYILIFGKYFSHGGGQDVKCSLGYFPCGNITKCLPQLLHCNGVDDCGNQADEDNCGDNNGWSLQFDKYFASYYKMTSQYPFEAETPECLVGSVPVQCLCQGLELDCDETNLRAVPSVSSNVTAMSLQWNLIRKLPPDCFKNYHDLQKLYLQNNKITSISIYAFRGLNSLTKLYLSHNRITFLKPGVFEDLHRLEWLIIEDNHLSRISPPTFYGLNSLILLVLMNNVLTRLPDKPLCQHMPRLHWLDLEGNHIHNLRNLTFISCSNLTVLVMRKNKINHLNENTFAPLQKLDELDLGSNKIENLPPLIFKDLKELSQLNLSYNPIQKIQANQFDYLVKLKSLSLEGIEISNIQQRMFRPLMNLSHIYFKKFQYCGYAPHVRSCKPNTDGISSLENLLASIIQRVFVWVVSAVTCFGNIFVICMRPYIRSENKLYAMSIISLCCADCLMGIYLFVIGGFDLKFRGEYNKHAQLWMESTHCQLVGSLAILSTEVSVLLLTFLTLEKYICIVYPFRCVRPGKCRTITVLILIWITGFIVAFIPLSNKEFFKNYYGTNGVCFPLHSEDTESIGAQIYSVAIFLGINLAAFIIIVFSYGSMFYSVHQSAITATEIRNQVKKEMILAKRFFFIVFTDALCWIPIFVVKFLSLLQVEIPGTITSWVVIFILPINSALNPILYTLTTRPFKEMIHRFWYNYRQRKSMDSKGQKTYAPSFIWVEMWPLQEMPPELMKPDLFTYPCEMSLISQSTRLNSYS
# IL2 activator: activators of IL-2; IL-2 activation reporter assay, cell-based qHTS; stimulated with anti-CD3/CD4/CD28 beads; in transgenic mouse T cells; activation, % (series mostly up to about 46 µM); 0.065% of 360,000 active; AID 652025; in the data active = activation above about 50%; inconclusive = mostly about 30% to 49%
#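 Readout: EGFP and DsRed signals by fluorescent plate cytometry. Unstimulated transgenic mouse T cells received compound 60 min before antibody-bead stimulation, then incubated 18 h at 37 degrees C.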
# Giardia kill: Giardia lamblia killing; Giardia lamblia trophozoite viability; activity change, % at 7.66 µM, hits read low; 0.15% of 340,000 active; AID 540267; in the data active = activity change below about -80%; inconclusive = between about -30% and that limit;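 note: parasites exposed to compound for two days anaerobically before the ATP read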
#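 Compounds were tested on trophozoites seeded at 100 cells/well and held 48 hrs at 37 deg C anaerobically. An ATP-based luminescent kit measured the remaining live cells.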
# NPSR antagonist: antagonists of human neuropeptide S receptor cAMP signaling; Q6W5P4; CHO-NPSR cells, cAMP TR-FRET, antagonist mode; Potency, µM (highest dose often 38.3 µM), actives largely listed as inhibitors; 1% of 220,000 active; AID 1461; note: nearly all actives have a fitted effect of over 50% in size
# RXFP1 agonist: agonists of human relaxin receptor RXFP1; HEK293T-RXFP1 cAMP TR-FRET, 30 min; response scale: percent of porcine relaxin response, buffer zero; Potency, µM (highest dose often 57.5 µM), actives largely listed as activators; Q9HBX9; AID 2676; 0.3% of 370,000 active; note: nearly all actives have a fitted effect of over 60% in size
#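 HEK293T cells stably expressing RXFP1 were pretreated with the PDE4 inhibitor Ro 20174, exposed to compounds for 30 min at 37C, lysed, and cAMP was read by TR-FRET. Data normalized to buffer (basal) and 29 nM porcine relaxin (100%).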
# BRCA1 expr up: activators of BRCA1 expression | MCF7-BRCA1-FFLuc reporter, luminescence, 48 h; response scale: scaled: vehicle 0%, 10 µM genistein 100% | Potency, µM (highest dose often 46.1 µM), usual class: activators | 1.1% of 380,000 active | AID 624202; note: nearly all actives have a fitted effect of over 80% in size
#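 First, MCF7-BRCA1-FFLuc cells (2000/well) attach for 2 h; next, compounds are pin-added and incubated 48 h at 37 °C; finally, luciferase reagent is added and luminescence read after 15 min.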
# A number is an active result; . = inactive; ? = inconclusive; / = no result shown. An excerpt weighted towards active compounds, which were near 1.9% of everything screened. Unless noted, calls come from the whole dose curve; as a rule, active = well fitted curve in the direction sought with a large enough effect; inconclusive = small, poorly fitted or top-dose-only effect, or another doubt; inactive = no such curve, though single readings can be large; an effect the other way counts as inactive or inconclusive.
SMILES,RXFP1 antagonist,IL2 activator,Giardia kill,NPSR antagonist,RXFP1 agonist,BRCA1 expr up
O=C(NCc1ccccc1)C(=O)Nc1nccs1,.,.,.,.,.,.
O=C(c1ccc2c3n(nc2c1)-c1ccccc1CO3)N1CCOCC1,/,.,.,.,.,?
COc1ccc(C2OC(=O)CC2C(=O)NCc2ccc(F)cc2)cc1OC (configuration not stated),.,.,.,.,.,.
Cc1cccc2c1-c1sc(C(=O)N(C)c3cccc(C(F)(F)F)c3)cc1CO2,.,/,/,/,?,/
CN1/C(=C\C(=O)COC(=O)c2ccco2)C(C)(C)c2ccccc21,.,.,.,.,.,.
COc1ccc(-n2c(C)n[nH]c2=O)cc1,.,.,.,.,.,.
CCOC(=O)/C(=N\Nc1ccccc1)S(=O)(=O)c1ccccc1,.,.,.,.,.,.
Cc1n[nH]c(=O)n1-c1ccc(OCc2ccccc2)cc1,.,.,.,.,.,5.62µM
COc1ccc(/C=N/n2cnnc2SCCO)cc1OC,.,.,.,.,.,.
O=c1c(Br)c(N2CCOCC2)cnn1-c1ccccc1,.,.,.,.,.,13µM
CSc1ccc(CN2CCN(C(=O)CC(C)C)CC2)cc1,-63,.,.,/,.,.
Cc1ccc(C(=O)NCC(=O)NC23CC4CC(CC(C4)C2)C3)cc1,.,.,.,/,.,6.3µM
CCc1ccc(NC(=O)Cn2c(SCc3ccc(C)cc3)nc3ccncc32)cc1,/,/,.,/,/,.
Cc1cc2c(cc1C)/C(=N/NC(=O)c1ccccn1)CCC2,-93,.,.,.,.,.
COc1ccc(-c2nnc3ccc(SC(C)C)nn23)cc1OC,/,/,.,/,/,.
CN(C)c1ccc(/C=C\C=C/c2ccnc3ccccc23)cc1,/,/,/,/,/,.
CCOC(=O)c1nc2sc3c(c2c(=O)[nH]1)CCC(C)C3 (configuration not stated),.,.,.,.,.,.
O=c1oc2ccccc2n1CSc1nc2ccccc2s1,.,.,.,?,.,13µM
O=C(CC1C(=O)N(c2ccccc2)C(=S)N1c1ccccc1)c1ccccc1 (configuration not stated),.,.,.,.,.,.
Cc1ccc(CNC(=O)c2ccc([N+](=O)[O-])o2)cc1,.,.,-86,.,.,.
Cc1cc(C(C)C)n2c(nc3ccccc32)c1C#N,/,/,/,.,.,/
COc1ccc(C(=O)Nc2cc(C(C)C)c(O)c(S(=O)(=O)c3ccc(Cl)cc3)c2C)cc1,/,/,/,/,.,?
N#Cc1ccc(CSc2ccccn2)c(Cl)c1,.,.,.,/,.,.
COc1ccc(C2OC(=O)CC2C(=O)NCc2ccc(Cl)cc2)cc1OC (configuration not stated),.,.,.,.,.,8.91µM
COc1ccc(C(=O)Nc2ccc3[nH]ccc3c2)cc1,.,.,-88.6,/,/,?
SMILES,RXFP1 antagonist,IL2 activator,Giardia kill,NPSR antagonist,RXFP1 agonist,BRCA1 expr up
CC12CCC(=O)N1C(C(=O)N1CCN(S(=O)(=O)c3ccccc3F)CC1)CS2 (configuration not stated),.,.,.,/,.,.
CC1CCCN(c2nc3ccsc3c(=O)s2)C1 (configuration not stated),.,.,.,.,.,12.6µM
CC(C)Cc1nc(N2CCN(C(=O)c3ccccc3)CC2)c(C#N)c2c1CCC2,.,.,.,2µM,.,.
CC(C)OC(=O)c1ccc(NC(=O)C2C3CC4OC(=O)C2C4C3)cc1 (configuration not stated),.,.,.,.,.,7.1µM
N#Cc1ccc(Cn2ccnc2C(=O)Nc2ccccc2)cc1,.,.,.,.,.,.
Cc1ccc(-c2csc(NC(=O)c3ccc(C)o3)n2)cc1,.,.,.,.,.,.
CCCSc1cc(NCCOC(=O)CCC)c([N+](=O)[O-])c2nonc12,.,.,.,.,.,.
COc1ccccc1/C=C/C(=O)NCCc1ccccn1,.,.,.,/,.,3.16µM
COC(=O)c1cc(Cl)c(NC(=O)C(C)C)cc1OC,.,.,.,.,.,.
COC(=O)[C@@H](C)NC(=O)c1ccc2oc(CCc3ccccc3)nc2c1,.,.,.,/,.,11.2µM
Cc1nn2c(=O)cc(COC(=O)c3ccc(NC(=O)CCc4ccccc4)cc3)nc2s1,.,/,/,/,?,/
CCOC(=O)c1c(C)[nH]c(C)c1S(=O)(=O)N1CCCC(C(=O)Nc2cccc(CC)c2)C1 (configuration not stated),/,/,/,/,.,.
Cc1ccc(C(=O)N/N=C\C=C\c2ccccc2[N+](=O)[O-])cn1,.,.,.,.,.,.
CCC(C)NC(=O)C(Cc1ccccc1)NS(=O)(=O)c1ccc2c(c1)CCC(=O)N2 (configuration not stated),-71.2,.,.,/,.,.
O=C(CSc1ncc(-c2ccccc2)[nH]1)Nc1cccc(Br)c1,.,/,/,/,.,/
CCN(CC)CCNC(=O)C1CCN(c2cc(C)nc3c(-c4ccc(Cl)cc4)c(C)nn23)CC1,/,/,/,/,.,.
O=C(NCC1CCCO1)c1ccc2c3n(nc2c1)-c1ccccc1CO3 (configuration not stated),/,.,.,.,.,2.5µM
CC(CNC(=O)CCCn1c(=O)c2cccn2c2ccccc21)c1ccccc1 (configuration not stated),-78,/,/,/,.,/
CC1=CC(=C(c2ccc(N)cc2)c2ccc(N)cc2)C=CC1=N,/,/,/,/,/,.
C[C@@H](CO)NC(=O)c1ccc2c3n(nc2c1)-c1ccccc1CO3,/,.,?,.,.,?
CCc1ccc(-c2nnn(CCC#N)n2)cc1,.,.,.,.,.,13µM
CCCCOc1cccc(C(=O)N(Cc2sccc2C)C2CCS(=O)(=O)C2)c1 (configuration not stated),.,/,/,/,.,/
CC(C)COc1ccc(C(=O)Nc2ccc(SC(F)F)cc2)cc1,.,.,.,.,.,8.91µM
Cc1ccc(-n2nc(C(=O)N(C)Cc3ccccc3)c3c4ccccc4n(C)c3c2=O)cc1,/,/,/,/,.,.
O=C(CN1C(=O)C2CC=CCC2C1=O)Nc1nc(-c2ccc(F)cc2)cs1 (configuration not stated),-84,.,.,/,.,.
SMILES,RXFP1 antagonist,IL2 activator,Giardia kill,NPSR antagonist,RXFP1 agonist,BRCA1 expr up
NC(=O)C1CCN(C(=O)CSc2nc3ccccc3[nH]2)CC1,.,.,.,.,.,.
CC(C)Oc1cccc(C(=O)C2CCCN(Cc3cnc(N4CCOCC4)s3)C2)c1 (configuration not stated),-64.6,.,.,.,.,.
COc1ccc2sc(/C=C/c3ccccc3O)[n+](C)c2c1,.,.,.,13µM,.,.
COc1ccc(C2=CC(=O)CC(C)(C)C2)cc1,/,.,.,/,.,.
CCCOC(=O)c1c(-c2ccccc2)c(-c2ccccc2)nn(C)c1=O,-65,/,/,/,.,/
CSc1nc2c(cnn2-c2ccccc2)c(=O)n1N,.,.,.,.,.,?
CN(C)c1ccc(/C=C/c2ccnc3ccccc23)c(N)c1,/,/,/,/,/,.
CC1CCN(S(=O)(=O)c2ccc3c(c2)C(=NO)c2cc(S(=O)(=O)N4CCC(C)CC4)ccc2-3)CC1,.,.,.,0.5µM,.,.
Cc1cc(/C=C2\SC(=S)NC2=O)c(C)[nH]1,-111.0,.,.,.,.,.
C=CCn1c(NS(=O)(=O)c2ccccc2)c(S(=O)(=O)c2ccc(C)cc2)c2nc3ccccc3nc21,/,.,.,.,.,.
